We go through two compounds from PubChem BioAssay (Tox21).

This test in a line: Nuclear factor erythroid 2-related factor 2/antioxidant responsive element (Nrf2/ARE) small molecule agonists: luciferase reporter gene qHTS assay in human keratinocytes (AID 1919969). Note: nearly all actives have a fitted effect of over 35% in size. The settings on record: KeratinoSens HaCaT ARE-luciferase, luminescence, 24 h; series mostly up to 92.4 µM.

The structures appear in SMILES notation. Records with an inconclusive call do not appear. Where a call stands in place of a potency, no number is given. Activity calls are given as the source filed them. Calls come from the whole dose curve.

In the case of `Cc1ccccc1`, the Potency entry was “inactive”.
For `CCCN(CCC)c1c([N+](=O)[O-])cc(S(N)(=O)=O)cc1[N+](=O)[O-]`, the Potency entry is “inactive”.
